Results as given in the supplement of paper PMC12645437, “Orthogonal IMiD-Degron Pairs Induce Selective Protein Degradation in Cells” (ACS Chemical Biology, 2025).
Whole data set: some 8,300 sequences, median “log2 fold change of degron read counts, EGFP-low vs EGFP+ sorted cells (limma voom), compound-induced degradation” near -1.1, cut for the highest 2% near 3.2. This is one part of a sample in which the highest values are shown more often than they occur.

T1: CRBN, Q96SW2
T1 chain: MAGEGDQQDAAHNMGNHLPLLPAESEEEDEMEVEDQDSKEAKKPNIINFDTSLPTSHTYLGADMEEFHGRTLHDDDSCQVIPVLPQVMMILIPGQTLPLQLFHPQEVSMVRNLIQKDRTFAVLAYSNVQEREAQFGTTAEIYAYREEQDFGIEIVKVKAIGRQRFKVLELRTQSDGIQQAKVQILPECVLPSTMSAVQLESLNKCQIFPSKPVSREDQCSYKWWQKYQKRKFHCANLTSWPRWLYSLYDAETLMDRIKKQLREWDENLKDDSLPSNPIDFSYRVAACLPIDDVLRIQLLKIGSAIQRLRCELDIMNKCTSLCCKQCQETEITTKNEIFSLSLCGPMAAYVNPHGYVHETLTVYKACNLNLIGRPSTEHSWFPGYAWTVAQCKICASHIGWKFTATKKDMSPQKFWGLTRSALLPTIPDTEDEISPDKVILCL


Biological target: T1, CRBN, Q96SW2
Test: log2 fold change of degron read counts, EGFP-low vs EGFP+ sorted cells (limma voom), compound-induced degradation; higher = more compound-induced degradation of the degron-EGFP fusion; degrons are variants of IKZF1/3 zinc finger 2; compound dose not given here
Details: Jurkat, 18 h
[1] = compound: compound 19 (5-tert-butyl-thalidomide)
[2] = compound: compound 22 (5-morpholino-thalidomide)
[3] = compound: compound 33 (diphenyl IMiD analogue)
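Also: pooled lentiviral library of zinc finger degron-EGFP fusions in mCherry-positive Jurkat cells, FACS-sorted after compound exposure, with degron abundance counted by next-generation sequencing.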

| Sequence | log2 fold change of degron read counts [1] | log2 fold change of degron read counts [2] | log2 fold change of degron read counts [3] | log2 fold change of degron read counts (compound: thalidomide) |
| --- | --- | --- | --- | --- |
| FECDICGACFTQKGNLLRHIKL [46F_47E_49D_50I_52G_53A_54C_55F_67L_, Q9UKT9] | -0.944 | -2.76 | 0.061 | 0.157 |
| FLCDVCGAYFTQKGNLLRHIKL [46F_47L_49D_50V_52G_53A_54Y_55F_67L_, Q9UKT9] | -2.05 | -2.41 | -1.49 | -1.52 |
| FSCNVCGARFTQKGNLLRHIKL [46F_47S_49N_50V_52G_53A_54R_55F_67L_, Q9UKT9] | 0.49 | 0.453 | -1.03 | -0.0608 |
| FRCNQCGASFTQKGNLLRHIKL [46F_47R_49N_50Q_52G_53A_54S_55F_67L_, Q9UKT9] | -1.71 | -2.14 | -0.702 | -1.17 |
| FDCEICGREFTQKGNLLRHIKL [46F_47D_49E_50I_52G_53R_54E_55F_67L_, Q9UKT9] | -2.21 | -2.29 | -2.42 | -2.31 |
| FHCNVCGAQFTQKGNLLRHIKL [46F_47H_49N_50V_52G_53A_54Q_55F_67L_, Q9UKT9] | -0.612 | 0.00036 | 0.0621 | -0.871 |
| FCCPICGHNFTQKGNLLRHIKL [46F_47C_49P_50I_52G_53H_54N_55F_67L_, Q9UKT9] | -2.22 | -2.17 | -1.7 | -1.28 |
| FYCEQCGAHFTQKGNLLRHIKL [46F_47Y_49E_50Q_52G_53A_54H_55F_67L_, Q9UKT9] | -0.125 | 0.783 | 0.184 | -1.6 |
| FECPICGANFTQKGNLLRHIKL [46F_47E_49P_50I_52G_53A_54N_55F_67L_, Q9UKT9] | 0.136 | -0.0311 | 2.92 | 3.27 |
| FTCPICGANFTQKGNLLRHIKL [46F_47T_49P_50I_52G_53A_54N_55F_67L_, Q9UKT9] | 0.0113 | 2.63 | 1.93 | 2.85 |
| FRCPICGANFTQKGNLLRHIKL [46F_47R_49P_50I_52G_53A_54N_55F_67L_, Q9UKT9] | -0.337 | -0.426 | 1.12 | 1.57 |
| FVCPICGANFTQKGNLLRHIKL [46F_47V_49P_50I_52G_53A_54N_55F_67L_, Q9UKT9] | 0.327 | 2.63 | 1.9 | 2.81 |
| FMCPICGANFTQKGNLLRHIKL [46F_47M_49P_50I_52G_53A_54N_55F_67L_, Q9UKT9] | -0.073 | 1.2 | 2.87 | 1.98 |
| FNCPICGANFTQKGNLLRHIKL [46F_47N_49P_50I_52G_53A_54N_55F_67L_, Q9UKT9] | 2.14 | 0.903 | 0.95 | 0.651 |
| FFCPICGANFTQKGNLLRHIKL [46F_47F_49P_50I_52G_53A_54N_55F_67L_, Q9UKT9] | 2.81 | 3.66 | 1.86 | 1.33 |
| FQCPICGANFTQKGNLLRHIKL [46F_47Q_49P_50I_52G_53A_54N_55F_67L_, Q9UKT9] | 0.555 | 2.18 | 2.19 | 3.58 |
| FSCPICGANFTQKGNLLRHIKL [46F_47S_49P_50I_52G_53A_54N_55F_67L_, Q9UKT9] | 2.46 | 1.78 | 1.97 | 1.54 |
| FLCPICGANFTQKGNLLRHIKL [46F_47L_49P_50I_52G_53A_54N_55F_67L_, Q9UKT9] | 0.744 | 0.272 | 1.69 | 1.77 |
| FYCPICGANFTQKGNLLRHIKL [46F_47Y_49P_50I_52G_53A_54N_55F_67L_, Q9UKT9] | 3.19 | 3.46 | 2.38 | 1.52 |
| FDCPICGANFTQKGNLLRHIKL [46F_47D_49P_50I_52G_53A_54N_55F_67L_, Q9UKT9] | 2.63 | 0.285 | 2.3 | 2.15 |
